The record followed here is PubChem BioAssay (Tox21).

Inconclusive results are not listed. Values without a mark were called inactive. The source made the active and inactive calls. Calls come from the whole dose curve; as a rule, active = well fitted cell-killing curve with a large enough effect in the repeat runs; inconclusive = weak or mixed curves, or effect the other way; inactive = flat fitted curve, though single readings scatter.
% is set by controls: 0 for no effect and ±100 for the full control effect; potency is the fitted concentration of half-maximal effect.

This assay can be described thus: cAMP Responsive Elements (CRE) small molecule antagonists, cell-based qHTS assay: qHTS cell viability counter screen (AID 2060913). Note: nearly all actives have a fitted effect of over 40% in size. The note with it: CRE-bla HEK293T viability, CellTiter-Glo luminescence, 5 h; series mostly up to 92.4 µM; viability change, negative = cytotoxic: at the top concentration. An excerpt: U.S. Tox21 Program National Center for Advancing Translational Sciences [NCATS] Division of Preclinical Innovation [DPI] U.S. Environmental Protection Agency [EPA] National Institutes of Environmental Health Sciences [NIEHS] National Toxicology Program [NTP] U.S. Food and Drug Administration [FDA] Tox21 Assay Overview: CREB (cyclic-AMP Responsive Element Binding Protein) is a cellular transcription factor. It binds to certain DNA sequences called cAMP Responsive Elements (CRE) and regulates the transcription of the genes. […] This cell line can be used to find agonists/antagonists of the cyclic AMP signaling pathway. The activation of the report gene under culture conditions can be detected by fluorescence intensity. This cell line has been used to screen the Tox21 10K compound library to identify agonists that induce oxidative stress. The cytotoxicity of the Tox21 compound library against the CRE-bla cell line was tested in parallel by measuring the cell viability using CellTiter-Glo assay (Promega, Madison, WI) in the same wells.
Tox21 Assay Protocol Summary: CRE-bla Hek 293T cells were suspended in assay medium (DMEM containing 10% dialyzed FBS, 0.1 mM NEAA, 1 mM sodium pyruvate and 25 mM HEPES) and dispensed at 2,000 cells/4 uL /well into 1536-well black wall/clear bottom plates using a Multidrop Combi (ThermoFisher Scientific, Waltham, MA) dispenser. After the assay plates were incubated at 37 C/5% CO2 for 18 hrs, 23 nL of compounds dissolved in DMSO, positive controls or DMSO only was transferred to the assay plate by a pintool workstation (Kalypsys, San Diego, CA), followed by addition of 1 uL of 1.25uM NKH477 (0.25 uM as final concentration) in assay medium using a Flying Reagent Dispenser (Aurora Discovery, San Diego, CA). The plates were incubated at 37 C and 5% CO2 for 3 hrs. Then 1 uL of LiveBLAzer B/G FRET substrate (Invitrogen, Carlsbad, CA) was added to each well using Bioraptr Flying Reagent Dispenser (FRD, Aurora Discovery, San Diego, CA). The plates were incubated at room temperature for 2 h, then fluorescence intensities were measured using an Envision plate reader (PerkinElmer, Shelton, CT) at Excitation 405nm, Emission 460nm and 530nm. The % activity was determined from the ratio of 460nm/530nm. For cell viability readout that measures cytotoxicity, 4 uL /well of CellTiter-Glo reagent was added into the assay plates using Bioraptr FRD. After 30 min incubation at room temperature, the luminescence intensity in the assay plates was measured using a ViewLux (PerkinElmer, Shelton, CT) plate reader.
Background: In qHTS, concentration-response curves come from the screen itself.
For `Nc1ccc(C(=O)NCC(=O)O)cc1`, the “viability change, negative = cytotoxic” value was -0.157% [at 42.5 µM].

As to `CCO`, the “viability change, negative = cytotoxic” value is 15.8%. The same measure, in the same setting: for `CCN(CC)CCN` the value was 4.14% [at 42.5 µM]; for `Sc1nc2ccccc2s1`, 2.92%. On the same count and under the same terms, for `NCCCOCCOCCOCCCN` the value was -6.65%.

On to `O=C(O)CCCCC(=O)O`, for which the Potency entry was “inactive”. Turning to `O=C(OCCOCCOCCOC(=O)c1ccccc1)c1ccccc1`, the “viability change, negative = cytotoxic” value was 0.592%. Still for that read-out and setting: for `O=C(Cl)c1ccc(Cl)cc1Cl` the value was -9.54%.

For `CCCOC(=O)c1ccc(C(=O)OCCC)nc1`, the “viability change, negative = cytotoxic” value is 1.67%. Still for that read-out and setting: the same measure for `COCCOC(=O)c1ccccc1C(=O)OCCOC`: -0.474%; for `CCOC(=O)c1ccc(C#Cc2ccc3c(c2)C(C)(C)CCS3)nc1`: 10.1% [at 42.5 µM]; for `NS(=O)(=O)c1ccc(Cl)c(S(N)(=O)=O)c1`: 2.95% [at 42.5 µM]. In the case of `O=S(=O)(O)c1cccc2c(S(=O)(=O)O)cccc12`, the “viability change, negative = cytotoxic” value was -3.13%. Same read-out and setting: for `O=C(O)c1ccc2c(c1)nc(C(=O)NC1CCN(C3CC3)CC1)n2Cc1cc(-c2ccc(Cl)s2)on1` the value was -0.942% [at 18.9 µM]; for `CCCCOC(=O)C(C)O` (stereo not given), 1.87%; for `C(=C(c1ccccc1)c1ccccc1)c1ccccc1`, -7.31%. The same measure, in the same setting: for `CCCCCCCCCCCC(=O)OCC(O)CO` (stereo not given) the value was -3.63%; for `CC(C)COC(=O)COc1cc(Cl)c(Cl)cc1Cl`, 5.76%. As to `CCN(C(=O)N(CC)c1ccccc1)c1ccccc1`, the “viability change, negative = cytotoxic” value is -16.5%. Still for that read-out and setting: the same measure for `CC/C=C\CCOC(=O)C(C)C`: -6.04%.

On to `CCN(CC)CCOC(=O)c1ccc(N)cc1`, for which the Potency result was “inactive”.

Consider `OCCOCCOCCOCCO`, for which the Potency result is “inactive”. Take `CC1(COc2ccc(CC3SC(=O)NC3=O)cc2)CCCCC1` (stereo not given): the “viability change, negative = cytotoxic” value was -12.3% [at 42.5 µM]. The same measure, in the same setting: for `O=C(O)Cc1cccc(-c2cc(CCCCCCc3ccc(O[C@H]4O[C@H](CO)[C@@H](O)[C@H](O)[C@@H]4O)c(-c4cccc(CC(=O)O)c4)c3)ccc2O[C@H]2O[C@H](CO)[C@@H](O)[C@H](O)[C@@H]2O)c1` the value was 1.99% [at 0.349 µM]; for `C[C@H]1[C@H]2CC[C@H]3[C@@H]4CC=C5C[C@@H](N(C)C)CC[C@]5(C)[C@H]4CC[C@]23CN1C`, -0.939% [at 42.5 µM]. On to `On1ccccc1=S`, for which the Potency was 9.59 µM (active).

`CCCC(=O)OCCC(C)CCC=C(C)C` (stereo not given): the “viability change, negative = cytotoxic” value was 2.61%. The same measure, in the same setting: for `COc1ccccc1OCCNCC(O)COc1cccc2[nH]c3ccccc3c12` (stereo not given) the value was -10.9% [at 42.5 µM]; for `Cc1cccn2c(=O)c(-c3nnn[nH]3)cnc12`, -1.68% [at 18.9 µM]. On the same count and under the same terms, for `OC[C@@H](O)[C@@H](O)CO` the value was -1.98%. On the same count and under the same terms, the same measure for `COc1ccc(COC=O)cc1`: 3.33%. As to `O=C(O)c1cc(C(=O)O)cc(S(=O)(=O)O)c1`, the Potency entry was “inactive”. For the compound `C=C[Si](OC(=C)C)(OC(=C)C)OC(=C)C`, the “viability change, negative = cytotoxic” value is 10.8%. Still for that read-out and setting: the same measure for `CC(C)(C)c1n[nH]c(=S)n(N)c1=O`: 2.23%; for `Clc1nc(C(Cl)(Cl)Cl)c(Cl)c(Cl)c1Cl`: -14.1%. Still for that read-out and setting: the same measure for `O=C(Oc1cccc2cccnc12)c1ccccc1`: -1.57% [at 42.5 µM]; for `CCCCCCCCCCCC(=O)N(CC)CC`: -5.63%; for `Nc1cccc(O)c1`: -1.08%.

As to `CC[C@@]1(c2ccccc2)NC(=O)N(C)C1=O`, the “viability change, negative = cytotoxic” value was 4.51% [at 42.5 µM]. The same measure, in the same setting: for `CCC(=O)O[C@]1(C(=O)SCF)[C@H](C)C[C@H]2[C@@H]3C[C@H](F)C4=CC(=O)C=C[C@]4(C)[C@@]3(F)[C@@H](O)C[C@@]21C` the value was -1.59% [at 42.5 µM].
